# In ChEMBL document CHEMBL4649994:
# Biological target: T1, Transcription intermediary factor 1-alpha (Homo sapiens) (UniProt O15164)
# T1 sequence (whole entry): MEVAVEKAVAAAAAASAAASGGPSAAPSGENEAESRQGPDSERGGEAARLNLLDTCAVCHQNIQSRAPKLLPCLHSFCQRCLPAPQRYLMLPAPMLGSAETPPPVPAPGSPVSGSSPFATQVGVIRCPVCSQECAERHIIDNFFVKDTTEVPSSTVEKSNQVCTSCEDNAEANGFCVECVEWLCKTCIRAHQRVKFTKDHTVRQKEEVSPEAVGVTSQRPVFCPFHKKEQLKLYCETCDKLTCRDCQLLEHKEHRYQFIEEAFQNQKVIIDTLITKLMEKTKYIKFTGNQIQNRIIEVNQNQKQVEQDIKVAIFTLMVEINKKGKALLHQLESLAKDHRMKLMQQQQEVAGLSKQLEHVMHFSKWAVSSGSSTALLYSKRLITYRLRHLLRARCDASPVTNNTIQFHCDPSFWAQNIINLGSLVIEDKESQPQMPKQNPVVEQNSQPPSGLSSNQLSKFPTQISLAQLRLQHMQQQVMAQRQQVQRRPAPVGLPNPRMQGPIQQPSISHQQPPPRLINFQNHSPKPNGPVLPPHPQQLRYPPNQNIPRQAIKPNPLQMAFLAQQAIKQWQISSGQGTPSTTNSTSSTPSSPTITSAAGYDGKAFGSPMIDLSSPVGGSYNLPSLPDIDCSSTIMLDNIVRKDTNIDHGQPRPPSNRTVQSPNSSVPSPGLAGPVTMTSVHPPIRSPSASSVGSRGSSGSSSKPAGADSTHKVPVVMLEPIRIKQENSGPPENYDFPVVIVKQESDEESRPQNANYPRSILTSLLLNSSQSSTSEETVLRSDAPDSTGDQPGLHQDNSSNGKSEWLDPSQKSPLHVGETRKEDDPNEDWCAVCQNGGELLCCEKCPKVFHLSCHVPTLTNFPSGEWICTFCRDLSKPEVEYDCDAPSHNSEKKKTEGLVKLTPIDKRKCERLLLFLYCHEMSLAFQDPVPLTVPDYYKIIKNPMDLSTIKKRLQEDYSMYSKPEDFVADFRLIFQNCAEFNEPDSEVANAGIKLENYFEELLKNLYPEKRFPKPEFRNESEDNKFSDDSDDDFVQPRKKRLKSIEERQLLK
# Settings: Compound concentration 10.0 uM, Protein concentration 2.0 uM
smiles,measurement,value
COc1ccccc1S(=O)(=O)Nc1ccc2c(c1)CN(C)C(=O)N2,ΔTm,0.62 °C
